In ChEMBL document CHEMBL4513146, “CO-ADD screening of Karazin Kharkiv National University (Ukraine) compounds” one finds Inhibition data, which are given here for 71 compounds.

Entries with a potency or affinity are not part of this list.

Assay [1] has as its system Staphylococcus aureus. The conditions noted are these: Concentration 32 ug.mL-1;; ASSAY_TEST Inhibition of Bacterial Growth; detection method Absorption (OD600); MEDIA CAMHB; plate type 384well; NBS; CORNING #3640; time 18 hr.
For assay [2], the system named is Escherichia coli. The conditions noted are these: Concentration 32 ug.mL-1;; ASSAY_TEST Inhibition of Bacterial Growth; detection method Absorption (OD600); MEDIA CAMHB; plate type 384well; NBS; CORNING #3640; time 18 hr.

On to `COc1cccc(CN(c2cccc(C)c2)S(=O)(=O)c2ccc3nnc(C)n3c2)c1`, for which the Inhibition (commonly the relative decrease from the control value, in per cent) was 1.31% in assay [1] and -6.19% in assay [2].
On the same counts, the results for `O=C(Cn1nc2nc(Nc3ccc(F)cc3)ccn2c1=O)Nc1ccc(F)cc1` are -16.48% and -2.62%.
The matching figures for `Cc1ccc(NC(=O)CSc2nnc3ccc(C(=O)Nc4cccc(F)c4)cn23)cc1F`: 14.43% and 0.35%.
The matching figures for `CCOc1ccc(-n2ccn3c(SC(C)C(=O)Nc4cc(OC)cc(OC)c4)nnc3c2=O)cc1` (configuration not stated): 1.84% and 2.97%.
For the compound `O=C(Cn1nc2ccc(SC3CCCCC3)nn2c1=O)Nc1ccc2c(c1)OCO2`, the figures for the Inhibition in assay [1] and in assay [2] were -7.41% and -17.56%, respectively.
On the same counts, the results for `COc1cc(NC(=O)CSc2nnc3c(=O)n(-c4cccc(F)c4)ccn23)cc(OC)c1` are 10.57% and -3.07%.
On to `COc1cccc(NC(=O)Cn2nc3c(=O)n(-c4ccc(Br)cc4)ccn3c2=O)c1`, for which the Inhibition was -2.73% in assay [1] and -3.42% in assay [2].
On the same counts, the results for `COc1ccc(NC(=O)Cn2nc3c4cc(-c5ccc(C)c(C)c5)nn4ccn3c2=O)cc1OC` are 7.31% and -0.24%.
For the compound `O=C(Cn1nc2c(SC3CCCCC3)nccn2c1=O)N1CCN(c2ccccc2)CC1`, the Inhibition is on record as 2.31% in assay [1] and 0.18% in assay [2].
The matching figures for `CCN(CCCNC(=O)CCc1nnc2ccc(-c3ccc(C)c(C)c3)nn12)c1ccccc1`: -5.09% and -5.52%.
The matching figures for `Cc1ccc(Cl)cc1NC(=O)Cn1nc2c3c4c(sc3ncn2c1=O)CCCCC4`: 5.6% and -1.7%.
On the same counts, the results for `COc1ccccc1Cn1c(=O)c2sccc2n2c(=O)n(CC(=O)c3ccc(C)cc3C)nc12` are -4.72% and -4.83%.
Turning to `COc1cc(NC(=O)Cn2nc3ccc(-c4ccc(C)c(C)c4)nn3c2=O)cc(OC)c1`, the Inhibition in assay [1] is on record as 8.96%; in assay [2] it was -5.07%.
The matching figures for `COc1ccc(NC(=O)Cn2nc3c(N4CCOCC4)nccn3c2=O)cc1Cl`: 10.11% and -1.05%.
On the same counts, the results for `Cc1cc(C)c(NC(=O)Cn2nc3c4cc(-c5ccc(C)c(C)c5)nn4ccn3c2=O)c(C)c1` are -7.12% and -12.18%.
On the same counts, the results for `Cc1ccc(Cl)cc1NC(=O)CSc1nnc2c(=O)n(-c3ccccc3)ccn12` are 7.91% and -1.12%.
Turning to `O=c1n(Cc2cccc(Cl)c2)nc2ccc(-c3ccccc3)nn12`, the Inhibition in assay [1] is on record as 13.35%; in assay [2], 0.79%.
The matching figures for `N#Cc1ccccc1NC(=O)Cn1nc2c(Oc3ccccc3)nccn2c1=O`: 8.21% and 1.56%.
On the same counts, the results for `COc1ccc(-c2cc3c4nnc(SCC(=O)NCc5ccccc5Cl)n4ccn3n2)cc1` are -4.22% and -7.58%.
Consider `Cc1ccc(Cl)cc1NC(=O)Cn1c(=O)c2nnc(C(C)C)n2c2ccccc21`, for which the Inhibition was 2.92% in assay [1] and -2.02% in assay [2].
On to `O=C(Cn1nc2c3cc(-c4ccc(F)cc4)nn3ccn2c1=O)Nc1ccc2c(c1)OCCO2`, for which the figures for the Inhibition in assay [1] and in assay [2] were 10.64% and 1.96%, respectively.
The matching figures for `CCc1nnc2c(=O)n(CC(=O)Nc3ccc4c(c3)OCCO4)c3ccccc3n12`: 2.09% and -4.51%.
With `COc1cccc(-n2ccn3c(SCC(=O)Nc4cccc(F)c4)nnc3c2=O)c1`, the results for the Inhibition in assay [1] and in assay [2] were -6.79% and -18.41%, respectively.
The matching figures for `COC(=O)c1sccc1NC(=O)Cn1nc2c(Oc3ccccc3)nc3ccccc3n2c1=O`: 9.09% and 0.17%.
The matching figures for `COc1ccc(C(=O)CSc2nnc3c(=O)n(-c4ccc(F)cc4)ccn23)cc1`: 13.68% and -0.44%.
`CCc1ccc(NC(=O)Cn2nc3n(Cc4ccco4)c(=O)c4sccc4n3c2=O)cc1`: the Inhibition in assay [1] is -4.41%; in assay [2] it was -6.35%.
The matching figures for `CCCCn1c(=O)c2sccc2n2c(CCC(=O)NCCC34CC5CC(CC(C5)C3)C4)nnc12`: 7.09% and 0.44%.
On the same counts, the results for `COc1cccc(Sc2nc3ccccc3n3c(=O)n(CC(=O)Nc4ccc(C)cc4)nc23)c1` are 4.18% and -1.95%.
`CCc1nnc2c(SCC(=O)Nc3ccc(OC)c(Cl)c3)nc3ccccc3n12`: the results for the Inhibition in assay [1] and in assay [2] were 9.23% and 5.47%, respectively.
As for `Cc1ccc(CN(c2ccc(C(C)C)cc2)S(=O)(=O)c2cccn3cnnc23)cc1`, the Inhibition stood at 21.94% in assay [1] and 4.59% in assay [2].
As to `Cc1ccc(NC(=O)Cn2nc3ccc(C(=O)NCc4ccccc4)cn3c2=O)c(Br)c1`, the figures for the Inhibition in assay [1] and in assay [2] were -7.88% and -9.76%, respectively.
The matching figures for `Cc1[nH]c2ccccc2c1C(=O)CSc1nnc2c(=O)n(-c3ccccc3)ccn12`: 16.56% and -0.61%.
The matching figures for `Cc1ccc(Nc2cc(C)n3c(=O)n(CCOc4ccc(F)cc4)nc3n2)cc1`: 8.99% and -0.82%.
With `O=C(Cn1nc2c3cc(-c4ccc(Cl)cc4)nn3ccn2c1=O)NC1CCCC1`, the Inhibition in assay [1] is given as -0.6%; in assay [2], -3.32%.
Turning to `O=C(Cn1nc2c(N3CCOCC3)nccn2c1=O)Nc1ccc2c(c1)OCO2`, the Inhibition in assay [1] is reported as 15.61%; in assay [2] it was 0.24%.
On the same counts, the results for `O=C(Cn1nc2c(Oc3ccccc3)nc3ccccc3n2c1=O)Nc1ccc2c(c1)OCO2` are 13.59% and 2.6%.
Regarding `O=C(Cn1nc2c3sc(N4CCCC4)nc3ncn2c1=O)Nc1ccc(F)c(Cl)c1`, the figures for the Inhibition in assay [1] and in assay [2] were 15.3% and 1.03%, respectively.
For `Cc1ccc(NC(=O)Cn2nc3ccc(SC4CCCCC4)nn3c2=O)cc1C`, the Inhibition is listed as -6.2% in assay [1] and -13.15% in assay [2].
The matching figures for `CCOC(=O)c1ccc(NC(=O)Cn2nc3c(SCc4ccc(Cl)cc4)nccn3c2=O)cc1`: -2.95% and -14.83%.
The matching figures for `O=c1c2sccc2n2c(=O)n(Cc3cccc(Br)c3)nc2n1Cc1cccs1`: -27.59% and -23.42%.
Turning to `Cn1c(=O)c2sccc2n2c(=O)n(Cc3cccc(Br)c3)nc12`, the Inhibition in assay [1] was found to be 14.17%; in assay [2], 0.53%.
With `O=C(CSc1nnc2c(=O)n(-c3ccccc3)ccn12)Nc1ccccc1F`, the Inhibition in assay [1] is listed as 8.41%; in assay [2] it was 1.53%.
On the same counts, the results for `CCc1ccccc1Sc1nccn2c(=O)n(CC(=O)NCc3ccc(OC)cc3)nc12` are -5.48% and -1.47%.
The matching figures for `O=c1n(Cc2ccc(Cl)cc2)nc2ccc(-c3ccccc3)nn12`: 3.14% and -1.49%.
For `Cc1ccc(N(Cc2ccc(F)cc2)S(=O)(=O)c2ccc3nnc(C)n3c2)cc1`, the Inhibition in assay [1] was 0.5%; in assay [2] it was -5.57%.
As for `CC(C)c1ccc(NC(=O)Cn2nc3c(N4CCCCC4)nccn3c2=O)cc1`, the results for the Inhibition in assay [1] and in assay [2] were -8.03% and -4.05%, respectively.
With `CCOC(=O)c1ccccc1NC(=O)Cn1nc2c3cc(-c4ccc(Cl)cc4)nn3ccn2c1=O`, the Inhibition in assay [1] turned out to be 7.33%; in assay [2] it was 2.34%.
The matching figures for `O=S(=O)(c1ccc2nncn2c1)N(Cc1ccc(Cl)cc1)c1ccc2c(c1)OCO2`: 11.62% and -6.36%.
On the same counts, the results for `CC(C)NC(=O)CCn1c(=O)c2ccccc2n2c(=O)n(CC#N)nc12` are -1.98% and 0.48%.
In the case of `Cc1ccc(NC(=O)Cn2nc3c(SC4CCCCC4)nccn3c2=O)cc1F`, the Inhibition is listed as 10.42% in assay [1] and -1.05% in assay [2].
The matching figures for `O=C(CSc1nnc2c3cc(-c4ccc(F)cc4)nn3ccn12)NCc1ccccc1Cl`: 1.62% and -6.39%.
The matching figures for `COc1cccc(-n2ccn3c(SCC(=O)c4ccc(OC)c(OC)c4)nnc3c2=O)c1`: 10.14% and 2.93%.
Turning to `COc1ccc(CNC(=O)Cn2nc3c(SC4CCCCC4)nccn3c2=O)cc1`, the Inhibition in assay [1] was 8.37%; in assay [2] it was -2.77%.
The matching figures for `Cc1cccc(NC(=O)CSc2nnc3ccc(C(=O)Nc4cccc(F)c4)cn23)c1`: 8.5% and -1.74%.
As to `Cc1ccc(-c2cc3c4nn(CC(=O)NC5CCCC5)c(=O)n4ccn3n2)cc1C`, the Inhibition is on record as -0.99% in assay [1] and -0.5% in assay [2].
On the same counts, the results for `Cc1ccccc1CSc1nnc2c(=O)n(-c3ccc(Br)cc3)ccn12` are 1.11% and -8.83%.
The matching figures for `O=C(Cn1nc2n(Cc3ccc(F)cc3)c(=O)c3ccccc3n2c1=O)Nc1ccc2c(c1)OCO2`: 15.06% and -3.01%.
Turning to `Cc1ccccc1Oc1nccn2c(=O)n(CC(=O)Nc3ccc(Cl)c(Cl)c3)nc12`, the values for the Inhibition in assay [1] and in assay [2] were 7.54% and -4.77%, respectively.
The matching figures for `Cc1cccc(Sc2nccn3c(=O)n(CC(=O)Nc4ccc(Br)cc4C)nc23)c1`: 8.48% and -5.33%.
Regarding `CCc1ccccc1Sc1nccn2c(=O)n(CC(=O)N3CCN(c4ccc(F)cc4)CC3)nc12`, the Inhibition in assay [1] is given as 2.23%; in assay [2], -2.15%.
On the same counts, the results for `COc1ccc(CCNC(=O)Cn2nc3c(N4CCOCC4)nccn3c2=O)cc1OC` are 21.7% and 0.1%.
On the same counts, the results for `CCc1nnc2c(S(=O)(=O)N(Cc3cccc(C)c3)c3ccc(Cl)cc3)cccn12` are 8.39% and 0.27%.
For `COc1ccc(CCn2c(=O)c3sccc3n3c(=O)n(Cc4ccccc4Cl)nc23)cc1OC`, the Inhibition in assay [1] was 1.03%; in assay [2], -4.64%.
In the case of `COc1ccc(NC(=O)Cn2nc3ccc(-c4ccccc4)nn3c2=O)cc1OC`, the results for the Inhibition in assay [1] and in assay [2] were 0.84% and -8.27%, respectively.
The matching figures for `O=c1c2nn(Cc3ccccc3Cl)c(=O)n2ccn1-c1ccccc1`: -1.67% and -5.84%.
The matching figures for `Cc1ccc(-c2cc3c4nnc(SCC(=O)Nc5cccc(Br)c5)n4ccn3n2)cc1`: 5.15% and -4.56%.
For `Cc1ccc(NC(=O)Cn2nc3c4cc(-c5ccc(C)c(C)c5)nn4ccn3c2=O)cc1C`, the figures for the Inhibition in assay [1] and in assay [2] were 0.99% and -7.36%, respectively.
As to `Cc1ccc(C)c(NC(=O)Cn2nc3ccc(-c4ccccc4)nn3c2=O)c1`, the Inhibition is listed as -0.8% in assay [1] and -9.05% in assay [2].
Regarding `Cc1nnc2ccc(S(=O)(=O)N(Cc3cccc(F)c3)c3ccc4c(c3)OCO4)cn12`, the results for the Inhibition in assay [1] and in assay [2] were -10.23% and -15.4%, respectively.
With `O=C(CSc1nnc2c(=O)n(-c3ccccc3)ccn12)NCc1ccc(Cl)cc1`, the Inhibition in assay [1] was 9.66%; in assay [2], -0.23%.
The matching figures for `Cc1ccc(NC(=O)Cn2nc3ccc(SC(C)(C)C)nn3c2=O)c(Cl)c1`: -0.06% and -7.75%.
